Data reported in PubChem BioAssay.
Activity calls are given as the source filed them. Unless noted, how the calls were made is not given here.

Assays:
[1] = system: Wnt5a (protein binding on small-molecule microarray); test: small molecules binding Wnt5a protein – biophysical, small-molecule microarray, 635/667 nm fluorescence, primary screen (AID 1142); conditions: 635 nm fluorescence, higher = more signal;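 further: fluorescence read at 667 nm with signal to noise per printed feature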
[2] = ATP-based viability of Huh7 replicon cells – cell-based, CellTiter-Glo luminescence, basal, 48 h, cytotoxicity control for HCV replication inhibitor project, primary screen (AID 1143); conditions: higher = more signal, called active from +8 up or from −8 down;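 further: Huh7 hepatoma cells carrying a hepatitis C replication reporter with no stimulus; test concentration not given here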
[3] = Pseudomonas biofilm growth suppression – PAO1 strain, BacTiter-Glo luminescence, LB-PBS, primary screen (AID 1144); conditions: P. aeruginosa PAO1 biofilm, 12 h, higher = more signal
[4] = basal CRE-LacZ reporter activity in PC12 – cell-based, unstimulated, primary screen (AID 1145); conditions: no forskolin, luminescence, 4.5 h, higher = more signal, called active from +8 up or from −8 down
[5] = forskolin-driven CRE-LacZ activity in PC12 – cell-based, CRE-LacZ reporter, forskolin-stimulated, primary screen (AID 1146); conditions: luminescence, 4.5 h, higher = more signal, called active from +8 up or from −8 down;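 further: PC12 cells with 6xCRE LacZ reporter stimulated by forskolin 10 µM; beta-galactosidase reporter signal reflecting CREB driven transcription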
[6] = target: Streptavidin (Streptomyces avidinii) (UniProt P22629); test: compounds binding control protein streptavidin – biophysical, small-molecule microarray, 635/667 nm fluorescence, artefact control for SMM compound annotation, primary screen (AID 1147); conditions: higher = more signal;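 further: signal reflects streptavidin binding to arrayed compounds as a control protein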
Streptavidin (Streptomyces avidinii), sequence (P22629 whole entry, looked up): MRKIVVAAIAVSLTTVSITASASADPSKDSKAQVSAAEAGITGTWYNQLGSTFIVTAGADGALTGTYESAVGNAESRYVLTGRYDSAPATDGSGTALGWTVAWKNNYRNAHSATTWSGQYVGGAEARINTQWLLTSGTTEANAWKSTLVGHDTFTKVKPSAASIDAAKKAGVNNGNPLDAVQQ

[7] = probe aInhba binding on compound microarray – biochemical, small-molecule microarray, 635/667 nm fluorescence, primary screen (AID 1148); conditions: higher = more signal;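 further: score merges 667nm spot fluorescence with signal-to-noise for antibody binding to printed compounds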
Torsin-1A (Homo sapiens) [8] = target: Torsin-1A (Homo sapiens) (UniProt O14656); test: TOR1A wild-type binding on microarray – cell lysate, small-molecule microarray, lysate, 635/667 nm, primary screen (AID 1149); conditions: COS7 hTOR1A-WT lysate, 635 nm fluorescence, higher = more signal
Torsin-1A (Homo sapiens), sequence (O14656 whole entry, looked up): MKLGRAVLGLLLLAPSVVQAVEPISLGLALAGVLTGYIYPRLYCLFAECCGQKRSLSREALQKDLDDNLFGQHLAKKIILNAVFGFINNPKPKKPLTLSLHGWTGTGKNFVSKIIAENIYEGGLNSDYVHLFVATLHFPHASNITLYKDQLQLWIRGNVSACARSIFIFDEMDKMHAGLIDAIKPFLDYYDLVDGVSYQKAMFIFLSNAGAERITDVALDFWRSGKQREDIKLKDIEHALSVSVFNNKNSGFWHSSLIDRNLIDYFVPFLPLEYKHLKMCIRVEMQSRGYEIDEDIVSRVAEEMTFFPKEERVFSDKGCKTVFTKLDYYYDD

Torsin-1A (Homo sapiens) [9] = target: Torsin-1A (Homo sapiens) (UniProt O14656); test: torsin A mutant lysate binding on microarrays – cell lysate, small-molecule microarray, COS7 lysate, 635/667 nm fluorescence, primary screen (AID 1150); conditions: COS7 hTOR1A mutant lysate, 635 nm fluorescence, higher = more signal;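 further: score pools 667 nm emission and signal to noise measuring lysate protein binding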
[10] = system: Sonic hedgehog protein (Shh); test: Sonic hedgehog microarray binding compounds – biochemical, small-molecule microarray, 635/667 nm fluorescence, primary screen (AID 1151); conditions: 635 nm fluorescence, higher = more signal;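 further: Shh protein binding to compounds spotted on small-molecule microarray slides; score combines spot fluorescence intensity with signal-to-noise across triplicate slides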
[11] = optical density shifts of acrAB sulA E. coli – strain DRC41, OD650, 48 h, E. coli filamentation inducer project, primary screen (AID 1152); conditions: higher = more signal, called active from +8 up or from −8 down;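 further: E. coli MC1000 strain DRC41 lacking acrAB efflux pump and sulA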
[12] = probe aLefty1 binding on compound microarray – biochemical, small-molecule microarray, 635/667 nm fluorescence, primary screen (AID 1153); conditions: higher = more signal;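 further: score merges spot fluorescence with signal-to-noise ratio from the scanned slide images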
[13] = plasmodial surface anion channel blockers, osmotic lysis – cell-based, P. falciparum Indochina, OD700, 1 h, primary screen (AID 1154); conditions: P. falciparum Indochina infected RBC osmotic lysis, higher = more signal, called active from +8 up or from −8 down
[14] = plasmodial surface anion channel blockers, osmotic lysis – cell-based, P. falciparum Indochina, OD700, 2 h, primary screen (AID 1155);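 further: lysis reports solute entry through the parasite surface anion channel PSAC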; conditions: P. falciparum Indochina infected erythrocytes, higher = more signal, called active from +8 up or from −8 down
[15] = changes in parasitized red cell lysis, either direction – P. falciparum Indochina, OD700, 3 h, PSAC antagonist project, primary screen (AID 1156); conditions: P. falciparum-infected erythrocytes, osmotic lysis, higher = more signal, called active from +8 up or from −8 down
[16] = plasmodial surface anion channel blockers, osmotic lysis – cell-based, P. falciparum Indochina, OD700, 18 h, primary screen (AID 1157); conditions: P. falciparum Indochina infected erythrocytes, osmotic lysis OD700, 18 h; higher = more signal, called active from +8 up or from −8 down
[17] = S6 kinase pathway phospho-S6 level changes – cell-based, A549, cytoblot, luminescence, serum-stimulated, primary screen (AID 1158); conditions: 5 h, higher = more signal;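 further: serum-stimulated A549 lung adenocarcinoma cells; signal is phosphorylated S6 detected by cytoblot immunostaining with HRP secondary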
[18] = target: NADPH oxidase 2 (Homo sapiens) (UniProt P04839); test: compounds shifting NOX2 Amplex Red fluorescence – cell-based, HEK293-NOX2, PMA-stimulated, NOX inhibitor project, primary screen (AID 1159); conditions: 45 min, higher = more signal, called active from +8 up or from −8 down; further: test concentration not given here
NADPH oxidase 2 (Homo sapiens), sequence (P04839 whole entry, looked up): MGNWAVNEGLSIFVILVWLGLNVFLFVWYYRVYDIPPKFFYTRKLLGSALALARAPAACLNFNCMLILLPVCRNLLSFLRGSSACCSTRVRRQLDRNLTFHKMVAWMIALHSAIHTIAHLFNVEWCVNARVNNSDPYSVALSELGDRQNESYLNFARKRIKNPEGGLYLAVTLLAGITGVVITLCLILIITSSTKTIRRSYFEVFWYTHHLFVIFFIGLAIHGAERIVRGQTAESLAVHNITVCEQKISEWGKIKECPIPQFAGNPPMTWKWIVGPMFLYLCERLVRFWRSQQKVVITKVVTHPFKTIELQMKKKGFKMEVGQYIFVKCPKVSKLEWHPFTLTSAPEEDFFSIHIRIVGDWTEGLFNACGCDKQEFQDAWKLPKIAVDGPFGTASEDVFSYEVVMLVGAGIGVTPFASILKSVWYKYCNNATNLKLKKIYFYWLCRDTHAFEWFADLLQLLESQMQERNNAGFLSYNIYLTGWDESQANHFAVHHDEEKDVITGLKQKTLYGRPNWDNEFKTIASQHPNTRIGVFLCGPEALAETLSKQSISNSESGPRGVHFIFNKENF

[19] = target: NADPH oxidase 4 (Homo sapiens) (UniProt Q9NPH5); test: compounds shifting NOX4 Amplex Red fluorescence – cell-based, HEK293-NOX4, tetracycline-induced, NOX inhibitor project, primary screen (AID 1160); conditions: HEK293-NOX4, Amplex Red H2O2 fluorescence, 45 min; higher = more signal, called active from +8 up or from −8 down
NADPH oxidase 4 (Homo sapiens), sequence (Q9NPH5 whole entry, looked up): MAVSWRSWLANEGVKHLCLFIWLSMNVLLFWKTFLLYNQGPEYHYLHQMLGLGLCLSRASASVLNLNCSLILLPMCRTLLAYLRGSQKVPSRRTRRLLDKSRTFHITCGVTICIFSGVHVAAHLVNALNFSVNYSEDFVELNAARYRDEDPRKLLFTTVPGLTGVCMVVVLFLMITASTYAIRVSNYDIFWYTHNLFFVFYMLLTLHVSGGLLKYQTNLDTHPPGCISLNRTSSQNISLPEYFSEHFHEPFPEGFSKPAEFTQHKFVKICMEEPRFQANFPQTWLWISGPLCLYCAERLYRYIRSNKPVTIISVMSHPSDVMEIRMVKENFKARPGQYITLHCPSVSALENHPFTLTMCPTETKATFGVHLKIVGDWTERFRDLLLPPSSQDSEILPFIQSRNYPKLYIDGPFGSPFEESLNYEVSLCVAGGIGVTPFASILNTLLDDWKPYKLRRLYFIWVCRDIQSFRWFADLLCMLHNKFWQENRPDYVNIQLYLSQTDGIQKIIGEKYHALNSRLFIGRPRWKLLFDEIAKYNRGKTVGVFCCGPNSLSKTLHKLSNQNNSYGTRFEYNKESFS

[20] = target: NADPH oxidase 5 (Homo sapiens) (UniProt Q96PH1); test: compounds shifting NOX5 Amplex Red fluorescence – cell-based, HEK293-NOX5, NOX inhibitor project, primary screen (AID 1161); conditions: HEK293-NOX5, ionomycin, 45 min, higher = more signal
NADPH oxidase 5 (Homo sapiens), sequence (Q96PH1 whole entry, looked up): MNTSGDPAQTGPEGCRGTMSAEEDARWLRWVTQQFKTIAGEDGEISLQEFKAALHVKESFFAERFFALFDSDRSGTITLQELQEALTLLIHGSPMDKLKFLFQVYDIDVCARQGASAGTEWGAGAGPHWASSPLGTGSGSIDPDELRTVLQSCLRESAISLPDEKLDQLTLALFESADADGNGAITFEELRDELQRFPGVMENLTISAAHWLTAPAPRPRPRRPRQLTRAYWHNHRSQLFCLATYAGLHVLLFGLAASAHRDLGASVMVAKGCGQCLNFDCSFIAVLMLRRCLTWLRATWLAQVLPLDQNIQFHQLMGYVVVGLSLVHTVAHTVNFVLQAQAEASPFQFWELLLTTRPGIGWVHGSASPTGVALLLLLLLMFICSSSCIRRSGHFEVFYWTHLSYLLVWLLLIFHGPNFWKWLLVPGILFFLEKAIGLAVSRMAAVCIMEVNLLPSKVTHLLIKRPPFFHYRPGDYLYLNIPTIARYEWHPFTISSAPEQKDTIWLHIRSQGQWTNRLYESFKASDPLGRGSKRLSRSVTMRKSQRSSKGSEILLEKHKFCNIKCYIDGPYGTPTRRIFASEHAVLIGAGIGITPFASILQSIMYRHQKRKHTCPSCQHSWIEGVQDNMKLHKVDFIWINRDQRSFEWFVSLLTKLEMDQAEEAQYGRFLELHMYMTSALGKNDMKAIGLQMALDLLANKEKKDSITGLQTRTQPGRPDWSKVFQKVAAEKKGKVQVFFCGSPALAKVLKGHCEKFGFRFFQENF

| Compound | composite z-score [1] | z-score [2] | z-score [3] | z-score [4] | z-score [5] | composite z-score [6] | composite z-score [7] | composite z-score (Torsin-1A (Homo sapiens) [8]) | composite z-score (Torsin-1A (Homo sapiens) [9]) | composite z-score [10] | z-score [11] | composite z-score [12] | z-score [13] | z-score [14] | z-score [15] | z-score [16] | z-score [17] | z-score [18] | z-score [19] | z-score [20] |
| --- | --- | --- | --- | --- | --- | --- | --- | --- | --- | --- | --- | --- | --- | --- | --- | --- | --- | --- | --- | --- |
| O=C1N[C@@H](Cc2ccccc2)C(=O)N2[C@@H]1C[C@@H](C(=O)O)[C@H]2c1ccc(O)cc1 | 0.391 | -0.477 (inactive) | 0.106 (inactive) | 0.692 (inactive) | -0.789 (inactive) | 0.0885 | 0.25 | 0.574 | 0.533 | 2.02 | 1.13 (inactive) | 0.47 | 6.71 (inactive) | 1.04 (inactive) | -2.73 (inactive) | 0.595 (inactive) | -0.0505 | -6.08 (inactive) | -4.88 (inactive) | -2.63 |
| O=C(NCCN1CCOCC1)[C@@H]1c2ccccc2C(=O)N(Cc2ccccc2)[C@H]1c1ccc(CO)cc1 | -0.817 | -1.62 (inactive) | -0.996 (inactive) | 0.145 (inactive) | -0.674 (inactive) | 1.49 | -0.0719 | -1.46 | -0.21 | -1.67 | 0.347 (inactive) | -0.101 | 1.23 (inactive) | -0.222 (inactive) | 0.766 (inactive) | -0.0161 (inactive) | -0.214 | -1.71 (inactive) | -0.652 (inactive) | -2.89 |
| CCCNC(=O)[C@@]1(C)c2ccccc2C(=O)N(Cc2ccccc2)[C@H]1c1ccc(CO)cc1 | -0.15 | -0.535 (inactive) | 0.62 (inactive) | 0.0924 (inactive) | -0.163 (inactive) | -1 | 0.101 | -0.102 | -1.96 | -0.203 | 1.3 (inactive) | 0.594 | 3.35 (inactive) | 0.505 (inactive) | 0.231 (inactive) | 0.157 (inactive) | 0.0612 | -0.703 (inactive) | -0.0486 (inactive) | 0.885 |
| C=C(/C(=C/C[C@@H](OC(C)=O)c1ccc(OCCO)cc1)c1cc(C(=O)OC)ccc1OC)C(C)C | -0.0426 | -2.02 (inactive) | 1.03 (inactive) | 3.85 (inactive) | -0.27 (inactive) | -0.124 | 0.167 | 0.856 | 0.693 | 1.41 | -0.2 (inactive) | 0.0794 | 8.16 (active) | 1.11 (inactive) | 1.24 (inactive) | 0.774 (inactive) | -0.219 | -0.323 (inactive) | -0.645 (inactive) | -1.87 |
| COCC1=C2[C@@H](CCc3ccccc3)OB(O)C[C@@H]2[C@@H]2C(=O)N(C)C(=O)[C@@H]2C1 | -0.16 | 0.0876 (inactive) | 0.0987 (inactive) | -0.871 (inactive) | 1.08 (inactive) | 0.0675 | -0.113 | 0.607 | -0.0933 | 0.588 | -0.801 (inactive) | 0.0355 | 1.4 (inactive) | -0.301 (inactive) | -0.793 (inactive) | -0.015 (inactive) | -0.1 | -0.116 (inactive) | 0.762 (inactive) | 0.217 |
